According to PubChem BioAssay (NCI):
Compounds without any hit were thinned out: in the full panel of roughly 83,000, 20% have a hit.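 Method: cells in 96-well plates; compound added at one concentration; 48 h incubation; percent growth measured; values under 10 scored active.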 The source made the active and inactive calls.

How the values were obtained:
Assay in all cases: NCI-60 one-dose screen, 48 h (100 = growth as untreated, 0 = no growth, -100 = all killed)
Conditions in all cases: 10 µM unless noted
DU-145 prostate = system: DU-145 prostate
K-562 leukemia = system: K-562 leukemia
MALME-3M melanoma = system: MALME-3M melanoma
MDA-MB-231 breast = system: MDA-MB-231 breast
RXF 393 renal = system: RXF 393 renal
SF-268 CNS = system: SF-268 CNS
SF-295 CNS = system: SF-295 CNS
SF-539 CNS = system: SF-539 CNS
UACC-257 melanoma = system: UACC-257 melanoma
M14 melanoma = system: M14 melanoma

Measured: growth

O=C1NCCc2c1noc2-c1ccccc1
inactive: DU-145 prostate 104% | K-562 leukemia 108% | MALME-3M melanoma 108% | MDA-MB-231 breast 122% | RXF 393 renal 105% | SF-268 CNS 93.7% | SF-295 CNS 97.8% | SF-539 CNS 94.7% | UACC-257 melanoma 101% | M14 melanoma 101%

COc1cccc(N2CCN(c3cccc(C)n3)CC2)c1
inactive: DU-145 prostate 106% | K-562 leukemia 85.2% | MALME-3M melanoma 102% | MDA-MB-231 breast 101% | RXF 393 renal 76.4% | SF-268 CNS 129% | SF-295 CNS 83.2% | SF-539 CNS 101% | UACC-257 melanoma 97.7% | M14 melanoma 89.9%

CCOC(=O)c1cc2oc(/C=C/c3cc(=O)c4cc(Cl)ccc4o3)cc2[nH]1
inactive: DU-145 prostate 65.4% | K-562 leukemia 88.9% | MDA-MB-231 breast 78.9% | RXF 393 renal 58% | SF-268 CNS 73% | SF-295 CNS 109% | SF-539 CNS 70% | UACC-257 melanoma 101%
active: MALME-3M melanoma -14.5%

COC(=O)c1cc2c(/C=C3/NC(=S)NC3=O)coc2n1C
inactive: DU-145 prostate 134% | K-562 leukemia 95.6% | MALME-3M melanoma 58.4% | MDA-MB-231 breast 82.2% | RXF 393 renal 38.4% | SF-268 CNS 37.7% | SF-295 CNS 45.2% | SF-539 CNS 82.2% | UACC-257 melanoma 107%

C/C(=C\CCc1ccoc1)CC/C=C(\C)CCCNc1ccc(F)cc1
inactive: DU-145 prostate 101% | K-562 leukemia 68.6% | MALME-3M melanoma 88.2% | MDA-MB-231 breast 72.9% | RXF 393 renal 101% | SF-268 CNS 90.1% | SF-295 CNS 102% | SF-539 CNS 89.6% | UACC-257 melanoma 99.7% | M14 melanoma 103%

COC(=O)N/N=C/c1coc2ccc(Cl)cc2c1=O
inactive: DU-145 prostate 106% | K-562 leukemia 86.9% | MALME-3M melanoma 75.7% | MDA-MB-231 breast 71.3% | RXF 393 renal 66.6% | SF-268 CNS 85.5% | SF-295 CNS 93.6% | SF-539 CNS 99.8% | UACC-257 melanoma 111%

Cc1ccc(N/N=C(/C(=O)c2ccc(Cl)cc2)c2nc(C)cc(=O)[nH]2)cc1
inactive: DU-145 prostate 102% | K-562 leukemia 91.7% | MALME-3M melanoma 126% | MDA-MB-231 breast 95.9% | RXF 393 renal 40.7% | SF-268 CNS 107% | SF-295 CNS 90% | SF-539 CNS 85.3% | UACC-257 melanoma 105% | M14 melanoma 82.7%

COCCOCCOCCOCCOc1ccc2c(c1)C(=O)c1nc3ncccc3c(=O)n1-2
inactive: MDA-MB-231 breast 23.8%
active: DU-145 prostate -95.1% | K-562 leukemia -92% | MALME-3M melanoma -96.2% | RXF 393 renal -72% | SF-268 CNS -19.2% | SF-295 CNS -97% | SF-539 CNS -89.6% | UACC-257 melanoma -83.9% | M14 melanoma -90.4%

O=c1[nH]c(SCc2ccccc2)nc2nc(Nc3ccc(NC(=S)Nc4ccccc4)cc3)nc(-c3ccc(O)cc3O)c12
inactive: DU-145 prostate 112% | K-562 leukemia 90.6% | MALME-3M melanoma 75% | MDA-MB-231 breast 98% | RXF 393 renal 66.2% | SF-268 CNS 92.6% | SF-295 CNS 101% | SF-539 CNS 91.8% | UACC-257 melanoma 109%

C[C@H](C(=O)N[C@@H](Cc1ccc(-c2ccccc2)cc1)C(=O)NC1CC(C)(C)NC(C)(C)C1)c1ccc(-c2ccccc2)c(F)c1
active: DU-145 prostate -89.3% | K-562 leukemia -53.7% | MALME-3M melanoma -77.4% | MDA-MB-231 breast -53.6% | RXF 393 renal -55.6% | SF-268 CNS -58.1% | SF-295 CNS -54.5% | SF-539 CNS -78.6% | UACC-257 melanoma -62.9% | M14 melanoma -79.2%

O=c1oc2c(cc1-c1ccc([N+](=O)[O-])cc1)C(O)Oc1ccccc1-2 (stereo not given)
inactive: DU-145 prostate 142% | K-562 leukemia 76.8% | MALME-3M melanoma 77.6% | MDA-MB-231 breast 114% | RXF 393 renal 49.1% | SF-268 CNS 94.7% | SF-295 CNS 67.9% | SF-539 CNS 93.8% | UACC-257 melanoma 89.3%

CC(=O)[C@H]1CC[C@H]2[C@@H]3C[C@H](C)C4=CC(=O)CC[C@]4(C)[C@H]3C(=O)C[C@]12C
inactive: DU-145 prostate 112% | K-562 leukemia 106% | MALME-3M melanoma 109% | MDA-MB-231 breast 108% | RXF 393 renal 103% | SF-268 CNS 96.6% | SF-295 CNS 120% | SF-539 CNS 98.5% | UACC-257 melanoma 102% | M14 melanoma 101%

COc1ccc(NS(=O)(=O)N2CCCCC2)cc1
inactive: DU-145 prostate 116% | K-562 leukemia 93.8% | MALME-3M melanoma 117% | MDA-MB-231 breast 91.5% | RXF 393 renal 105% | SF-268 CNS 98.9% | SF-295 CNS 113% | SF-539 CNS 108% | UACC-257 melanoma 102% | M14 melanoma 102%

COc1c(O)cc2c(c1CC=C(C)C)OC(=O)c1c(cc(O)c(CC=C(C)C)c1O)O2
inactive: DU-145 prostate 71.6% | K-562 leukemia 23.9% | MALME-3M melanoma 113% | SF-268 CNS 41% | SF-295 CNS 81% | SF-539 CNS 68.8% | UACC-257 melanoma 92.6% | M14 melanoma 27.3%
active: MDA-MB-231 breast 4.16% | RXF 393 renal -43.5%
